Reference: PubChem BioAssay (EPA / NIEHS)
Active and inactive are the calls of the source. The calls were made as follows: active = hit-call score of the fitted dose curve at least 0.9, where 1 is the maximum; inactive = score below 0.9.

experiment: ATG_AP_1_CIS: Attagene CIS-FACTORIAL HepG2 Assay for human Activator Protein 1 (AP-1) (AID 2282931); conditions: HepG2 Attagene cis-factorial AP-1 reporter mRNA; actives raise or lower the signal
Experimental: ATG_CIS is a cell-based, multiplexed-readout assay that uses HepG2, a human liver cell line, with measurements taken at 24 hours after chemical dosing in a 24-well plate.ATG_AP_1_CIS is one of 52 assay component(s) measured or calculated from the ATG_CIS assay. It is designed to make measurements of mRNA induction, a form of inducible reporter, as detected with fluorescence intensity signals by Reverse transcription polymerase chain reaction (RT-PCR) and Capillary electrophoresis technology.Data from the assay component ATG_AP_1_CIS was analyzed into 1 assay endpoint. This assay endpoint, ATG_AP_1_CIS, was analyzed with bidirectional fitting relative to DMSO as the negative control and baseline of activity. Using a type of inducible reporter, measures of mRNA for gain or loss-of-signal activity can be used to understand the reporter gene at the transcription factor-level as they relate to the gene FOS and JUN. Furthermore, this assay endpoint can be referred to as a primary readout, because this assay has produced multiple assay endpoints where this one serves a reporter gene function. To generalize the intended target to other relatable targets, this assay endpoint is annotated to the dna binding intended target family, where the subfamily is basic leucine zipper.
Human liver HepG2 cells are transiently transfected with multiple reporter transcription units (MRTUs) in 6-well plates using FuGene 6 reagent (Roche; 3 ml FuGene/1 mg DNA). The MRTU constructs are regulated by a cis-regulating element (promoter). […] A major difference between the CIS and TRANS system is that in CIS activities of endogenous TFs are measured, whereas the TRANS assay evaluates changes in activities of exogenous, chimeric NR-Gal4 proteins. […] At the end of 24 hour incubation, total RNA was isolated using TriZol reagent (Invitrogen). The isolated RNA is then reverse-transcribed using oligo(dT) primer and Mo-MLV reverse transcriptase (Invitrogen) with DNAse I (Ambion) treatment for 30 min. The one-tenth of the produced cDNA was amplified by PCR using Taq DNA polymerase (Invitrogen) and two reporter sequence-specific primers. The PCR products were fluorescently labeled by primer extension with 6-arboxyfluorescein (6-FAM) 5'-labeled reporter sequence-specific primer (2 min at 95 C, 20 s at 68 C and 10 min at 72 C) and these products were digested with 5U of HpaI (New England Biolabs) for 2h at 37 C. The fragments were purified using Qiaquick PCR columns (Qiagen), analyzed on an ABI 3130xL genetic analyzer (Applied Biosystems) with peak positions identified by using a set of X-rhodamine (ROX)-labeled MapMarker1000 molecular weight standards (BioVentures). The raw capillary electrophoresis data was processed using Attagraph software (Attagene).

| SMILES | outcome | AC50 |
| --- | --- | --- |
| CCC(C)=NO | inactive |  |
| Cc1ccnc(N)c1 | inactive |  |
| CC1=C(CC=O)C(C)(C)CCC1 | inactive |  |
| CC/C=C\CC1=C(C)CCC1=O | inactive |  |
| CCC(C)(CCC(C)C)C(=O)O (stereo not given) | inactive |  |
| O=C(O)/C=C/C(=O)O | inactive |  |
| N#CCN(CC#N)CCN(CC#N)CC#N | inactive |  |
| Oc1ccc(Oc2ccccc2)cc1 | inactive |  |
| F[B-](F)(F)F | inactive |  |
| NC(=O)c1ccc([N+](=O)[O-])cc1Cl | inactive |  |
| CCCCCC1CCCC(=O)O1 (stereo not given) | inactive |  |
| O=C(C1CCCCC1)N1CC(=O)N2CCc3ccccc3C2C1 (stereo not given) | inactive |  |
| COC(=O)CCSCCC(=O)OC | inactive |  |
| O=C(O)Cc1c[nH]c2ccccc12 | inactive |  |
| CCOC(=O)CC(=O)OCC | inactive |  |
| CCCC[N+]1(C)CCCC1 | inactive |  |
| O=C1CCCCCCCCCCCCCC1 |  | 44.6 µM (active) |
| COC(=O)/C=C\C(=O)OC |  | 28.1 µM (active) |
| NC(N)=Nc1nc(CSCCC(N)=NS(N)(=O)=O)cs1 | inactive |  |
| CC/C=C\CCO | inactive |  |

| SMILES | outcome | AC50 |
| --- | --- | --- |
| C=CCOCC(CC)(CO)COCC=C | inactive |  |
| c1cc[c]([Bi]([c]2ccccc2)[c]2ccccc2)cc1 |  | 58.1 µM (active) |
| CCCCOC(=O)COc1ccc(Cl)cc1Cl | inactive |  |
| C/C=C(\C)C(=O)OCC/C=C\CC | inactive |  |
| CC(C)n1c(/C=C/[C@@H](O)C[C@@H](O)CC(=O)O)c(-c2ccc(F)cc2)c2ccccc21 | inactive |  |
| CCO[Si](CCCN)(OCC)OCC | inactive |  |
| COC(=O)c1ccccc1 | inactive |  |
| CC1(C)S[C@@H]2[C@H](NC(=O)[C@H](N)c3ccccc3)C(=O)N2[C@H]1C(=O)O | inactive |  |
| C[Si](C)(C)O[Si](C)(C)O[Si](C)(C)C | inactive |  |
| CCCCNC(N)=O | inactive |  |
| C=C(C)C(=O)OCCCCCC | inactive |  |
| O=C1NC(=O)[C@@H]2CC=CC[C@H]12 | inactive |  |
| O=C(O)c1ccccc1C(=O)O | inactive |  |
| CN(C)CCC(c1ccc(Cl)cc1)c1ccccn1 (stereo not given) | inactive |  |
| CCCC(=O)OC | inactive |  |
| CCCCCC[C@@H](O)C/C=C\CCCCCCCC(=O)O |  | 71.8 µM (active) |
| O=[N+]([O-])c1ccccc1C(F)(F)F | inactive |  |
| CCCCC(CC)COC(=O)CS (stereo not given) | inactive |  |
| C[C@H]1C[C@H]2[C@@H]3CCC4=CC(=O)C=C[C@]4(C)[C@@]3(F)[C@@H](O)C[C@]2(C)[C@@]1(O)C(=O)CO | inactive |  |
| CC(=O)OC(C)(C)Cc1ccccc1 | inactive |  |
